A selection: hits, their analogues and other compounds. The true share with any hit is near 5%.
ALR H2O2 inh: inhibitors of human ALR sulfhydryl oxidase, primary screen, biochemical, H2O2 detection, HRP-luminol luminescence, single point; FAD-linked sulfhydryl oxidase ALR (Homo sapiens), P55789; purified ALR, DTT oxidation; inhibition, % (concentration not given with the values); 290,000 tested, 3.8% active; AID 485317, 2010;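 active means mean replicate inhibition above about 79%, with every replicate also reaching it, limit read from the data; inconclusive means only one of the two criteria met; inactive means mean below limit and not every replicate reaching it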
CHT PAM: CHT positive allosteric modulators, primary screen, cell-based, membrane potential dye, choline EC20; High affinity choline transporter 1 (Homo sapiens), Q9GZV3; CHT-expressing cells; active compounds read high; LV-AA mutant CHT in HEK293 cells; B-score at 10 µM; 310,000 tested, 0.49% active; AID 488977, 2010;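 active means initial fluorescence not abnormally high and integrated response B-score, plate-corrected, over 3 SD above library mean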
CHT inh: inhibitors of human choline transporter CHT. CHT-expressing cells, membrane potential dye, choline response; active compounds read low. AID 488975, 2010. B-score at 10 µM. 310,000 tested, 0.86% active;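 active means B-score over 3 SD under the library average, and starting fluorescence ratio not unusually high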;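 further: choline stimulus applied at its EC90 after an EC20 pre-addition; B-score computed on integrated fluorescence ratio after choline addition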
AI-2 QS mod: Vibrio harveyi AI-2 quorum sensing modulators, primary screen, JMH597 strain, luminescence/OD600 ratio; 300,000 tested, 0.4% active; Vibrio harveyi JMH597 AI-2 luminescence/OD600 ratio, 9 h; active compounds read low; strain lacks LuxN and CqsS sensors; 0 = neutral-control median; activity change, % at 7.5 µM; in the data active means activity change below about -75%, passing the limit was not always enough; inconclusive means no clear call, values can overlap the other calls;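 further: luminescence divided by OD600 gain over 9 h not by final OD600 alone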
PREPL inh: PREPL enzyme inhibitors, primary screen, biochemical, fluorescence polarization. recombinant PREPL, fluorescence polarization activity-based probe. inhibition, % at 5.96 µM. 320,000 tested, 0.68% active. AID 2751, 2010; in the data active means inhibition above about 43%;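 further: 0% = enzyme with DMSO and 100% = wells lacking enzyme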
Target sequence (Q4J6C6 whole entry, looked up): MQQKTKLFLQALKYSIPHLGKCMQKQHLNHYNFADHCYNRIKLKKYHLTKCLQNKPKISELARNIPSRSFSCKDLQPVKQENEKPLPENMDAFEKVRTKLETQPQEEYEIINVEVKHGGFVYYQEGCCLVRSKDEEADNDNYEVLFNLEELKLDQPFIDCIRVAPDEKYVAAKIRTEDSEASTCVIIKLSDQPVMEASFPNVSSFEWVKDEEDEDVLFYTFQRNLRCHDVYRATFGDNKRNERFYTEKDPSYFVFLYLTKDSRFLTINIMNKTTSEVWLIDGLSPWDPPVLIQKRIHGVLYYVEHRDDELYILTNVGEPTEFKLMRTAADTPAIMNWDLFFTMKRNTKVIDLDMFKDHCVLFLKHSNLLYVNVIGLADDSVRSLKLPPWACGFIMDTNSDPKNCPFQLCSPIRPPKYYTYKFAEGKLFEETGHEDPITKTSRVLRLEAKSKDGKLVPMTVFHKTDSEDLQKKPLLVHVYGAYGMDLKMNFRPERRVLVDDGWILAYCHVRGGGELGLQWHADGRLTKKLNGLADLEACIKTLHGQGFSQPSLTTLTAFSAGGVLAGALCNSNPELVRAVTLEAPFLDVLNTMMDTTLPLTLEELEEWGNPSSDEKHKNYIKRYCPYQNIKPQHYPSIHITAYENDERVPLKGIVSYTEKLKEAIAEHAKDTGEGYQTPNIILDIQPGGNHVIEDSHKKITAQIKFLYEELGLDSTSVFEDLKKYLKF
* = called active by the depositor; i = inactive; ? = inconclusive; · = no result given.

SMILES	ALR H2O2 inh	CHT PAM	CHT inh	AI-2 QS mod	PREPL inh
O=C(NC(=S)Nc1ccc(F)c(Cl)c1)C1CC1	-1	i	i	-78*	-4
Fc1cccc(CNc2ncnc3cc(Cl)ccc23)c1F	-4	i	i	11	-4
CC(C)(C)NC(=O)CN(C(=O)CCN1CCCc2ccccc21)C(C)(C)C	94*	i	i	21	24
Cc1oc(-c2cccs2)nc1CS(=O)CC(=O)NCCc1ccccc1 (stereo not given)	98*	i	i	35	9
S=c1nc(-c2ccccc2Cl)n(Cc2cccnc2)c2c1CCCC2	99*	i	i	12	11
CCOC(=O)C(C)(C)n1nnc(-c2ccc([N+](=O)[O-])cc2)n1	-7	i	i	9	13
Cc1ccc(CC2SC(N=C(N)N)=NC2=O)cc1 (stereo not given)	20	i	i	27	4
COc1cccc(C2C(C(=O)Nc3ccccc3)=C(C)N=c3s/c(=C/c4ccc(OCC(=O)O)cc4)c(=O)n32)c1 (stereo not given)	97*	i	i	18	-9
Cc1ccc(C(NC(=O)c2cccc(S(=O)(=O)N3CCN(C)CC3)c2)c2ccccc2)cc1 (stereo not given)	-2	·	·	·	4
O=C1CC(Nc2ccc(N3CCOCC3)cc2)C(=O)N1c1ccccc1 (stereo not given)	99*	i	i	14	7
Cc1ccc(S(=O)(=O)Nc2nc(-c3ccc(F)cc3)cs2)cc1	35	i	i	-92*	-7
CCCCCCCCCCCCN1[C@@H](CC(=O)OC)c2cc(C(F)(F)F)ccc2S1(=O)=O	-5	i	i	16	2
O=C(Nc1ccc2c(c1)OCO2)C1CC(c2cccc(Br)c2)=NO1 (stereo not given)	4	i	i	·	2
O=S(=O)(c1ccc2c(c1)CCN2)N1CCOCC1	78*	·	·	·	2
Cc1ccc(S(=O)(=O)Cc2ccc(C(=O)N3CCN(c4ccccn4)CC3)o2)cc1	97*	i	i	19	7
COc1ccc(N(CC(=O)Nc2ccc(C(C)C)cc2)S(=O)(=O)c2c(C)noc2C)cc1	-2	i	i	10	1
COc1ccc(C(=O)NCCCOc2cccnc2)cc1OC1CCN(C(C)=O)CC1	3	i	i	-7	-1
O=C(c1cc(Cl)ccc1F)N1CCCC(Nc2ccc3c(c2)OCCO3)C1 (stereo not given)	97*	i	i	17	11
O=C1CCN(C(=O)CSc2ccc(Cl)cc2)N1	-16	i	i	-33	-1
O=C(OCC(=O)N1CCOCC1)c1ccc(Cl)cc1[N+](=O)[O-]	·	i	i	-79*	-15
O=C(Nc1ccc(F)cc1F)c1ccc(S(=O)(=O)NCc2ccco2)cc1	-5	·	·	·	0
O=C(NC1CCCCCC1)c1ccc[nH]c1=S	92*	i	i	7	3
Cc1cccc(NC(=O)NNC(=O)c2cc3ccccc3cc2O)c1C	-9	i	i	30	15
O=S1(=O)CCC(NC(=S)N2CCCCC2)C1 (stereo not given)	-2	i	i	3	5
NC(=S)N/N=C/c1c[nH]c2ccccc12	99*	i	i	16	23
SMILES	ALR H2O2 inh	CHT PAM	CHT inh	AI-2 QS mod	PREPL inh
CCOC(=O)c1c(N)sc(C(=O)N2CCCCCC2)c1C	83*	i	i	33	-2
CCNc1nc(NCC)nc(N(C)N)n1	84*	i	i	16	1
O=C(c1csc(Nc2ccccc2Cl)n1)N1CCCC1	84*	i	i	9	0
CCCc1nc(SCC(=O)Nc2ccc(N3CCOCC3)cc2)c2ccccc2n1	99*	i	i	27	-3
CC(=O)Nc1ccc(NC(=O)CSc2nccn2Cc2ccccc2)cc1	-4	i	i	14	6
NC(=O)C1CCN(c2nc(-c3ccc4occc(=O)c4c3)cs2)CC1	99*	·	·	·	42
Cc1cc(N2CCN(C)CC2)nc2ccc(NC(=S)NCCCN3CCc4ccccc4C3)cc12	-82	i	i	25	43
COc1ccc(C2(c3ccc(OC)cc3)NC(=O)N(CC(=O)N(C)C)C2=O)cc1	-1	i	i	-1	-10
O=C1NC(=O)/C(=C/c2ccc(O)cc2)S1	99*	i	i	41	-5
COC(=O)C1=C(C)N(Cc2ccccc2)C(=NCc2ccccc2)N[C@H]1c1ccccc1	-10	·	·	·	6
Cn1ccnc1SCc1cn2ccccc2n1	94*	i	i	5	-12
CCC(CC)C(=O)Nc1nnc(SCC(=O)NC2CC2)s1	-7	i	i	15	1
CCNc1ncnc2c1cnn2C	-6	i	i	13	8
CCc1nnc2n1N=C(c1ccc([N+](=O)[O-])cc1)CS2	97*	i	i	-7	-9
CC12CN3CC(C)(CN(C1)C3c1cc(Br)ccc1O)C2=O (stereo not given)	-1	i	i	21	12
O=c1[nH]c(Cc2cccs2)nc2scc(-c3ccc(Cl)cc3)c12	-13	i	i	20	55*
Cc1cc(C)c2oc(=O)cc(CN3CCC(C)CC3)c2c1	·	i	i	10	-7
CCN1CCc2c(sc(NC(=O)Cc3ccccc3)c2C(N)=O)C1	-2	i	i	14	2
O=C1CS/C(=N/N=C\c2ccn[nH]2)N1	82*	i	i	25	15
COc1cc(C=C(C(C)=O)C(C)=O)ccc1O	98*	i	i	5	8
O=C(CCCn1c(SCC(=O)c2ccc(O)c(O)c2)nc2ccccc2c1=O)NCC1CCCO1 (stereo not given)	99*	i	i	15	6
Cc1c(C(=O)c2ccc(N(C)C)cc2)c2ccccn2c1CCC#N	98*	i	i	4	11
CN(C)c1ccc(NC(=O)COC(=O)c2cc(=O)c3ccccc3o2)cc1	99*	i	i	3	-3
COc1cccc(Nc2ccccc2C(=O)O)c1	99*	i	i	4	7
CC(C)(C)S(=O)(=O)c1cnc(-c2ccc(Cl)cc2)nc1N	-5	i	i	-6	0
Cc1ccc(S(=O)(=O)Nc2ccc(O)c3ncccc23)cc1	88*	i	i	2	1
CN(C)S(=O)(=O)N1CCN(CC(O)COc2ccc(-c3ccccc3)cc2)CC1 (stereo not given)	-1	i	i	-7	13

High-throughput results as filed in PubChem.
